Source: PubChem BioAssay (NCI)
This is part of a sample that, as a whole, favours compounds with a hit. Of some 83,000 tested, about 20% had one in any assay.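 In brief: 96-well plates, 48 h treatment, single concentration, percent growth endpoint.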 The source made the active and inactive calls. How the source made its calls: active means growth percent below 10; inactive means the rest.

Experiments:
Assay in all cases: NCI-60 one-dose screen, 48 h (100 = growth as untreated, 0 = no growth, -100 = all killed)
Settings in all cases: 10 µM unless noted
NCI-H23 lung = system: NCI-H23 lung
NCI-H226 lung = system: NCI-H226 lung
NCI-H322M lung = system: NCI-H322M lung
NCI-H460 lung = system: NCI-H460 lung
HOP-92 NSCLC = system: HOP-92 NSCLC
NCI-H522 lung = system: NCI-H522 lung
A549/ATCC NSCLC = system: A549/ATCC NSCLC
786-0 renal = system: 786-0 renal
COLO 205 colon = system: COLO 205 colon

Measured: growth

Cc1c(-c2cnc3ccc(Cl)cc3c2C(=O)O)nnn1-c1ccc(Cl)cc1
inactive: NCI-H23 lung 103% | NCI-H226 lung 102% | NCI-H322M lung 93.6% | NCI-H460 lung 107% | HOP-92 NSCLC 88.7% | NCI-H522 lung 89.1% | A549/ATCC NSCLC 97.1% | 786-0 renal 62.7% | COLO 205 colon 93.8%

CN1/C(=C/C=C/c2n(Cc3ccc4ccccc4c3)c(Cl)c(Cl)[n+]2Cc2ccc3ccccc3c2)Oc2ccccc21
active: NCI-H23 lung -80% | NCI-H226 lung -75.4% | NCI-H322M lung -10.6% | NCI-H460 lung -74.5% | HOP-92 NSCLC -81% | NCI-H522 lung -81.6% | A549/ATCC NSCLC -86.7% | 786-0 renal -82.6% | COLO 205 colon -80.1%

O=C(Nc1ccc(Oc2cccc(F)c2)c(Cl)c1)c1cnccn1
inactive: NCI-H23 lung 44.9% | NCI-H226 lung 61.8% | NCI-H322M lung 46.3% | NCI-H460 lung 22.1% | HOP-92 NSCLC 51.5% | NCI-H522 lung 22.3% | A549/ATCC NSCLC 39.1% | 786-0 renal 46.5% | COLO 205 colon 15.5%

C=C(c1ccc(OC)c(/C=C/C(=O)c2cc(OC)c(OC)c(OC)c2)c1)c1cc(OC)c(OC)c(OC)c1
inactive: NCI-H322M lung 17.9% | HOP-92 NSCLC 40.2%
active: NCI-H23 lung -33.2% | NCI-H226 lung -38% | NCI-H460 lung -30.6% | NCI-H522 lung -19.3% | A549/ATCC NSCLC 9.3% | 786-0 renal -64.3% | COLO 205 colon -13.6%

COCCNC(=O)Cc1cc(-c2ccc(Cl)cc2)n(-c2ccccc2)c1C
inactive: NCI-H23 lung 73.6% | NCI-H226 lung 89.8% | NCI-H322M lung 95.4% | NCI-H460 lung 94% | HOP-92 NSCLC 78.8% | NCI-H522 lung 58.8% | A549/ATCC NSCLC 82.1% | 786-0 renal 88.7% | COLO 205 colon 96.3%

COc1ccc(-c2ccc(-c3ccc(C(=N)N)o3)o2)cc1
active: NCI-H460 lung 0.541% | NCI-H522 lung 1.71% | A549/ATCC NSCLC 1.8% | COLO 205 colon -45.8%
inactive: NCI-H23 lung 35.6% | NCI-H226 lung 78.2% | NCI-H322M lung 56.1% | HOP-92 NSCLC 27% | 786-0 renal 21.9%

Cc1ccc(S(=O)(=O)c2nc(-c3ccccc3)oc2S(C)=O)cc1 (centres undefined)
active: HOP-92 NSCLC -51.8% | NCI-H522 lung -74.5% | 786-0 renal -64.5% | COLO 205 colon -79.3%
inactive: NCI-H23 lung 63.6% | NCI-H226 lung 62.6% | NCI-H322M lung 79.9% | NCI-H460 lung 73.1% | A549/ATCC NSCLC 69.8%

COc1ccc(Nc2nccc(Nc3ccc4[nH]ncc4c3)n2)cc1
active: HOP-92 NSCLC -1.08%
inactive: NCI-H23 lung 40.3% | NCI-H226 lung 28.1% | NCI-H322M lung 63.2% | NCI-H460 lung 24.9% | NCI-H522 lung 19.1% | A549/ATCC NSCLC 24% | 786-0 renal 43.5% | COLO 205 colon 26.4%

C=CN(C(=O)N1CCN(c2cc3c(cc2F)c(=O)c(C(=O)O)cn3C2CC2)CC1)c1nc(-c2ccc(C)cc2)cs1
inactive: NCI-H23 lung 13.4% | NCI-H226 lung 35.4% | NCI-H322M lung 20.8% | A549/ATCC NSCLC 15.7% | 786-0 renal 22.8% | COLO 205 colon 16.7%
active: NCI-H460 lung 9.77% | HOP-92 NSCLC -10.4% | NCI-H522 lung 5.65%

C=CCNc1ccc2c3c(cccc13)C(=O)N(CC=C)C2=O
inactive: NCI-H23 lung 96% | NCI-H226 lung 93.7% | NCI-H322M lung 102% | NCI-H460 lung 99.9% | HOP-92 NSCLC 49.6% | NCI-H522 lung 99.4% | A549/ATCC NSCLC 103% | 786-0 renal 101% | COLO 205 colon 110%

COC12C=C/C(=C(/C(=O)OCc3ccccn3)C(=O)CCCCCCCCC3(OC)C=C/C(=C(/C(=O)OCc4ccccn4)C(=O)CCCCCCCC1)O3)O2
active: NCI-H23 lung -37.4% | NCI-H226 lung -69.4% | NCI-H322M lung -60% | NCI-H460 lung -15.5% | HOP-92 NSCLC -59% | NCI-H522 lung -12.9% | 786-0 renal -72.5% | COLO 205 colon -15.6%

C#CCOc1ccc(C2=NN(CCCC)C3N=C(Cl)c4ncn(CCCC)c4N23)cc1OCC#C (centres undefined)
inactive: NCI-H23 lung 86.9% | NCI-H226 lung 90.5% | NCI-H322M lung 88.8% | NCI-H460 lung 88.6% | HOP-92 NSCLC 73.6% | NCI-H522 lung 74.7% | A549/ATCC NSCLC 80.3% | 786-0 renal 102% | COLO 205 colon 103%

O=C(Nc1ncc(Cc2ccccc2Cl)s1)c1ccc2c(c1)OCCO2
inactive: NCI-H23 lung 40.8% | NCI-H226 lung 30.1% | NCI-H322M lung 48.9% | A549/ATCC NSCLC 20.8% | 786-0 renal 41.2%
active: NCI-H460 lung 5.42% | NCI-H522 lung 1.6% | COLO 205 colon -3.85%

COC(=O)[C@@H](Cc1c[nH]c2ccccc12)NC(=O)[C@H](Cc1ccccc1)NCc1ccncc1
inactive: NCI-H23 lung 97.4% | NCI-H226 lung 94.1% | NCI-H322M lung 92.8% | NCI-H460 lung 104% | HOP-92 NSCLC 91.5% | NCI-H522 lung 73.5% | A549/ATCC NSCLC 83.9% | 786-0 renal 104% | COLO 205 colon 107%

CNC(=O)c1cc(Oc2ccc3nc(NC(=O)NC(C)C)sc3c2)ccn1
inactive: NCI-H23 lung 87.5% | NCI-H226 lung 79.2% | NCI-H322M lung 95.2% | NCI-H460 lung 86.8% | HOP-92 NSCLC 63.3% | NCI-H522 lung 59.3% | A549/ATCC NSCLC 64.3% | 786-0 renal 80.3% | COLO 205 colon 78.8%

Cc1cc(C(=O)Nc2cc(Nc3ncccc3-c3ncnc4nc[nH]c34)ccc2F)cc(C(C)(C)C#N)c1
active: HOP-92 NSCLC -13.4%
inactive: NCI-H23 lung 19.1% | NCI-H226 lung 39.9% | NCI-H322M lung 56.6% | NCI-H460 lung 33.4% | NCI-H522 lung 53.7% | A549/ATCC NSCLC 48.7% | 786-0 renal 63.5% | COLO 205 colon 13.3%

COCCn1cc(-c2nc(-c3cc4cccnc4n3C)cs2)c2cc(OC)ccc21
inactive: NCI-H23 lung 32.6% | NCI-H226 lung 46.6% | NCI-H322M lung 26% | NCI-H460 lung 19.2% | NCI-H522 lung 41.9% | A549/ATCC NSCLC 40.6% | 786-0 renal 66.8% | COLO 205 colon 50.4%

CCCCCC(C)(O)C(C(=O)O)c1ccccc1 (centres undefined)
inactive: NCI-H23 lung 107% | NCI-H226 lung 104% | NCI-H322M lung 104% | NCI-H460 lung 109% | HOP-92 NSCLC 94.1% | NCI-H522 lung 95% | A549/ATCC NSCLC 99.6% | 786-0 renal 99.2% | COLO 205 colon 118%
